The values below come from PubChem BioAssay (EPA / NIEHS).

“And” between values parts separate entries of the source, which are not always exact repeats. Equal values may be shown once. Some structures have more than one record in an assay (separate samples or runs), and their calls can disagree. The source made the active and inactive calls. Rule for the calls: active = hit-call score of the fitted dose curve at least 0.9, where 1 is the maximum; inactive = score below 0.9.

Test [1] can be described thus: APR_HepG2_CellLoss_72hr: Apredica 72-hour HepG2 Assay for Cell Loss (AID 2282915). To be noted: high-content imaging. In short, it runs like this:
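Cell number comes from Hoechst 33342-labelled nuclei, imaged at 20x after 3.7% formaldehyde fixation. Dosing was 0.39–200 uM, ten concentrations in duplicate, 0.5% DMSO final, for 72 h. Bidirectional fit relative to DMSO baseline.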

Test [2] in a line: APR_HepG2_P-H2AX_72hr: Apredica 72-hour HepG2 Assay for H2AX Phosphorylation (AID 2282916).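 Note: phospho-histone H2A.x immunostain intensity per cell marking DNA damage.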 The settings on record: imaging, actives raise or lower the signal. The gist of the method: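 HepG2; cpd 0.39–200 uM ×10 conc, duplicates; 0.5% DMSO; 72 hr. Fix 3.7% formaldehyde 30 min RT, 0.5% Triton X-100 10 min. Anti-phospho-H2A.x 1:200 + Hoechst 2 ug/mL, 60 min RT; ArrayScan imaging.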

Test [3] is described as follows: APR_HepG2_MitoMembPot_72hr: Apredica 72-hour HepG2 Assay for Mitochondrial Membrane Potential (AID 2282917). The settings on record: imaging, actives raise or lower the signal. In short, it runs like this:
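Membrane potential read by MitoTracker Red CMXRos (250 nM, 30 min, pre-fixation) fluorescence imaging of HepG2 after 72 hr exposure. Ten concentrations, 0.39–200 uM, duplicate wells, 0.5% DMSO; fitted in both directions against DMSO baseline.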

The nature of test [4]: APR_HepG2_MitoticArrest_72hr: Apredica 72-hour HepG2 Assay for Mitotic Arrest (AID 2282918). The settings on record: high-content imaging, actives raise or lower the signal. The gist of the method: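 HepG2 cells treated 72 h at 0.39–200 uM, 0.5% DMSO final; formaldehyde-fixed, stained with Hoechst 33342 and phospho-histone H3 antibody, imaged by high-content fluorescence; bidirectional fit versus DMSO.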

Test [5] can be described thus: APR_HepG2_MicrotubuleCSK_72hr: Apredica 72-hour HepG2 Assay for Microtubule CSK Stabilty (AID 2282919). The settings on record: HepG2 microtubule cytoskeleton, high-content imaging, actives raise or lower the signal. The gist of the method:
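Read-out is tubulin fluorescence intensity from high-content imaging of HepG2 cells, with nuclei identified by Hoechst 33342. Treatment lasts 72 h at 0.39–200 uM, and curves are fitted bidirectionally against the DMSO negative control.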

Test [6] in a line: APR_HepG2_P-H2AX_24hr: Apredica 24-hour HepG2 Assay for H2AX Phosphorylation (AID 2282920). To be noted: high-content imaging, actives raise or lower the signal. On the procedure:
APR_HepG2_24hr is a cell-based, multiplexed-readout assay that uses HepG2, a human liver cell line, with measurements taken at 24 hours after chemical dosing in a 384-well plate.APR_HepG2_P-H2AX_24hr is one of 10 assay component(s) measured or calculated from the APR_HepG2_24hr assay. It is designed to make measurements of dna content, a form of viability reporter, as detected with fluorescence intensity signals by HCS Fluorescent Imaging technology.Data from the assay component APR_HepG2_P-H2AX_24hr was analyzed into 1 assay endpoint. This assay endpoint, APR_HepG2_P-H2AX_24hr, was analyzed with bidirectional fitting relative to DMSO as the negative control and baseline of activity. Using a type of viability reporter, measures of protein for gain or loss-of-signal activity can be used to understand the signaling at the pathway-level as they relate to the gene . Furthermore, this assay endpoint can be referred to as a primary readout, because this assay has produced multiple assay endpoints where this one serves a signaling function. To generalize the intended target to other relatable targets, this assay endpoint is annotated to the dna binding intended target family, where the subfamily is cellular response to DNA damage stimulus.
(§1) Cells were treated with dimethyl sulfoxide (DMSO) as a solvent control at a final concentration of 0.5% v/v or with compounds in DMSO with a resulting final DMSO concentration of 0.5% v/v. Compound treatment was done at concentrations of 0.39, 0.78, 1.56, 3.12, 6.24, 12.5, 25, 50, 100, and 200 uM in duplicate on each plate. Cells were treated with compounds for 1, 24, or 72 hr. Carbonyl […] m-chloro-phenylhydrazone (CCCP) and taxol were used as positive controls for mitochondrial function and cytoskeletal stability, respectively; DMSO served as the negative control for this experiment. Cells were fixed by the direct addition of 50 uL formaldehyde in Hank's Balanced Salt Solution (HBSS) to a final concentration of 3.7%. After incubation in the fixation medium for 30 min at room temperature (293-298 K), cells were rinsed twice with HBSS and treated with cell permeabilization buffer (16 uL of 0.5% Triton X-100) for 10 min at room temperature (293-298 K) before labeling. For mitochondrial membrane potential and mitochondrial measurements, pre-fixed cells were incubated with 50 uL of MitoTracker Red CMXRos (Invitrogen) at a concentration of 250 nM for 30 min before fixation. In the remaining cases, post-fixed cells were labeled by incubation with a multiplexed mixture of primary antibodies in HBSS for 60 min at room temperature (293-298 K) to detect immunoreactivity of c-Jun (1:500), phospho-histone H3 (1:100), phospho-histone H2A.x (1:200), p53 (1:400), alpha-tubulin (1:200) and Hoechst 33342 (2 ug/mL). […]

Test [7] is described as follows: APR_HepG2_StressKinase_72hr: Apredica 72-hour HepG2 Assay for Stress Kinase (AID 2282921). To be noted: HepG2 stress kinase (phospho-c-Jun) imaging, actives raise or lower the signal. The gist of the method: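 Dose 0.39–200 uM (10 pts, duplicate), 0.5% DMSO; 72 h; fix 3.7% formaldehyde 30 min RT; Triton permeabilize; anti-phospho-c-Jun/Cy3 + Hoechst 60 min RT; image 20x; fit gain/loss vs DMSO.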

Test [8] can be described thus: APR_HepG2_StressKinase_24hr: Apredica 24-hour HepG2 Assay for Stress Kinase (AID 2282922). The settings on record: HepG2 stress kinase (phospho-c-Jun) imaging, actives raise or lower the signal. On the procedure:
APR_HepG2_24hr is a cell-based, multiplexed-readout assay that uses HepG2, a human liver cell line, with measurements taken at 24 hours after chemical dosing in a 384-well plate.APR_HepG2_StressKinase_24hr is one of 10 assay component(s) measured or calculated from the APR_HepG2_24hr assay. It is designed to make measurements of enzyme activity, a form of enzyme reporter, as detected with fluorescence intensity signals by HCS Fluorescent Imaging technology.Data from the assay component APR_HepG2_StressKinase_24hr was analyzed into 1 assay endpoint. This assay endpoint, APR_HepG2_StressKinase_24hr, was analyzed with bidirectional fitting relative to DMSO as the negative control and baseline of activity. Using a type of enzyme reporter, measures of protein for gain or loss-of-signal activity can be used to understand the signaling at the pathway-level as they relate to the gene . Furthermore, this assay endpoint can be referred to as a primary readout, because this assay has produced multiple assay endpoints where this one serves a signaling function. To generalize the intended target to other relatable targets, this assay endpoint is annotated to the cell cycle intended target family, where the subfamily is stress response.
as §1, with “ug/mL). Cells were labeled for multiplexed imaging on two separate plates: a) Hoechst 33342, MitoTracker Red, phospho-histone H3, and alpha-tubulin, and b) Hoechst 33342, phospho-histone H2A.x, and c-Jun. A final rinse with HBSS (50 uL) was performed before analysis. The primary and secondary antibodies for the proteins were phospho-histone H3 (rabbit anti-phospho-histone H3 and FITC-donkey anti-rabbit IgG), phospho-histone H2A.x (mouse anti-phospho-histone H2A.x and FITC-donkey anti-mouse IgG), c-Jun (rabbit anti-phospho-c-Jun and Cy3-donkey anti-rabbit IgG), p53 (sheep anti-p53 and Cy5-donkey anti-sheep IgG), alpha-tubulin (mouse anti-alpha-tubulin and Cy5-donkey anti-mouse IgG).” for “ug/mL).”

The nature of test [9]: APR_HepG2_p53Act_72hr: Apredica 72-hour HepG2 Assay for p53 Activation (AID 2282923).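 Note: average cellular p53 protein immunofluorescence intensity in HepG2 cells.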 The settings on record: high-content imaging, actives raise or lower the signal. In short, it runs like this:
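10-pt conc. 0.39–200 uM, duplicate, 0.5% DMSO; 72 hr exposure; 3.7% formaldehyde fix, 0.5% Triton perm; sheep anti-p53/Cy5 + Hoechst; ArrayScan 20x, 6 images/well; gain/loss fit vs DMSO.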

Test [10] can be described thus: APR_HepG2_MitoMass_72hr: Apredica 72-hour HepG2 Assay for Mitochondrial Mass (AID 2282924).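 Note: MitoTracker Red CMXRos stain intensity per cell imaged as mitochondrial mass.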 The settings on record: high-content imaging, actives raise or lower the signal. In short, it runs like this:
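HepG2, 72 hr cmpd, 10 conc 0.39–200 uM in dup, DMSO 0.5% v/v. MitoTracker Red CMXRos 250 nM 30 min pre-fix; formaldehyde 3.7% fix 30 min RT. HCS imaging, gain/loss fit vs DMSO.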

The term AC50 denotes the concentration at which the activity in the assay is half-maximal.

For `O=C(c1ccc(OCCN2CCCCC2)cc1)c1c(-c2ccc(O)cc2)sc2cc(O)ccc12`, the compound was called inactive in test [1], in test [2], in [3], in test [4], in [5] and in test [6]. The call in test [7], in [8], in test [9] and in test [10] was inactive.

As for `C#C[C@]1(O)CC[C@H]2[C@@H]3CCc4cc(O)ccc4[C@H]3CC[C@@]21C`, the AC50 in test [1] is 34.6 µM (active); in test [2] it was 70.6 µM (active); in [4] it was 58.1 µM (active); in test [6], 83.4 µM (active); in [9], 28.5 µM (active). Moreover, the compound was classed as inactive in [3], in [5], in test [7], in test [8] and in [10].

As for `C[C@]12CC[C@@H]3c4ccc(O)cc4CC[C@H]3[C@@H]1CC[C@@H]2O`, the AC50 in test [1] was 28.6 µM (active); in [2], 30.7 µM (active); in [4], 32.8 µM (active); in test [6] it was 24.5 µM (active); in test [9], 25.6 µM (active). Further, the result in [3], in test [5], in [7], in [8] and in test [10] was inactive.

For `CC/C(=C(\c1ccccc1)c1ccc(OCCN(C)C)cc1)c1ccccc1`, the AC50 in [1] was 13.3 µM (active) and 17.4 µM (active); in [2], 53.9 µM (active) and 59 µM (active); in test [3], 30.7 µM (active); in test [4] it was 9.78 µM (active) and 3.59 µM (active); in test [6] it was 11.6 µM (active) and 19.7 µM (active); in test [7], 63.4 µM (active) and 100 µM (active). In addition, the AC50 in [8] is 32.1 µM (active); in [9], 6.04 µM (active); in test [10] it was 152 µM (active). In addition, the result in test [3], in test [5], in test [8], in test [9] and in test [10] was inactive.
